Source: PubChem (National Center for Advancing Translational Sciences (NCATS))
Most compounds without a hit are left out; they make up all but 9.2% or so of the library.
ELG1 genotox = inducers of genotoxicity in HEK293T ELG1-luciferase cells. hit rate 1.3% among 330,000. Potency, µM (series often up to 46 µM), inactives show at the highest dose activity change, positive = activation, actives largely listed as activators. HEK293T ELG1-luciferase reporter, luminescence, 16 h; further: % of control where 0% means no effect; nearly all actives have a fitted effect of over 60% in size
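Genotoxic stress is detected as increased luminescence from luciferase-tagged ELG1 in HEK293T cells, measured with ONE-Glo after a 16 hr treatment at 37 °C.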
ELG1 DNA repair = blocks ELG1-dependent DNA repair in HEK293T cells; HEK293T ELG1-luciferase reporter, luminescence, 16 h; DNA damage induced by 5-fluorouridine; Potency, µM (series often up to 46.1 µM), for inactives: top-dose activity change, negative = inhibition, actives largely listed as inhibitors; hit rate 2.3% among 330,000; further: on the % scale 0 is the no-effect control and ±100 the full control effect; nearly all actives have a fitted effect of over 55% in size
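Step one: seed 2,000 cells per well. Step two: pin-transfer compound or DMSO alongside 5-fluorouridine. Step three: incubate 16 hr, 37 °C, 5% CO2. Step four: add ONE-Glo, wait 30 min, read luminescence.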
SMN2 splice enh = SMN2 splice variant enhancement; HEK293 SMN2-luciferase splicing reporter, luminescence, 30-36 h; hit rate 2.8% among 210,000; Potency, µM (series often up to 46.1 µM), for inactives: top-dose activity change, positive = activation, hits mostly activators; further: % of control where 0% means no effect; nearly all actives have a fitted effect of over 55% in size
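HEK293 cells carry an SMN2 […]–luciferase reporter in which exon 7 inclusion puts luciferase in frame. Cells were plated 10-12 h before compound addition, then incubated 30-36 h at 37C. ONE-Glo luminescence was read; sodium butyrate at 4.5 mM final served as control.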
FLuc modulator = counter-screen for miR-21 project: firefly luciferase inhibitors or activators; purified FLuc, Km substrates, luminescence inhibition; hit rate 6.9% among 360,000; Potency, µM (highest dose often 57.5 µM), inactives show at the top dose activity change, negative = inhibition, most hits filed as inhibitors; P08659;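 further: plate controls were vehicle for no effect and reference inhibitor for full effect; nearly all actives have a fitted effect of over 55% in size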
Target sequence (P08659 whole entry, looked up): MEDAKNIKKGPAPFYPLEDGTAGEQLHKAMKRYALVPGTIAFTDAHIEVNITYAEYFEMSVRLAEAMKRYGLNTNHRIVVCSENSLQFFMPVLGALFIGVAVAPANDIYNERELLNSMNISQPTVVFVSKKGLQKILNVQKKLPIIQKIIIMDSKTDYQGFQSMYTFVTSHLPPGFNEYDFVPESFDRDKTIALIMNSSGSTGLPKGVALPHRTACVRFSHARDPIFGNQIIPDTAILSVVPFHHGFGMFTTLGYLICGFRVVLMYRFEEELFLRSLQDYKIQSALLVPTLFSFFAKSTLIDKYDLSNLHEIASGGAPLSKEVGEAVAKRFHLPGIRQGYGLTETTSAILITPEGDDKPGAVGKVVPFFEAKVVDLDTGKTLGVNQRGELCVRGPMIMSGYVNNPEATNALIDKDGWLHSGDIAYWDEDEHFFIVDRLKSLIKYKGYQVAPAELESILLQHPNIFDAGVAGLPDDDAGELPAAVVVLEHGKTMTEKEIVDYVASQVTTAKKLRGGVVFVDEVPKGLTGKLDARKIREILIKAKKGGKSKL
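Biochemical qHTS of compounds, final roughly 60 µM downward over six points, against 10 nM purified firefly luciferase using Km concentrations of substrates (10 uM D-luciferin, 10 uM ATP) in Tris acetate pH 7.5 buffer; luminescence output.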
NPC1 prom act = NPC1 promoter activation; Huh7 NPC1 promoter luciferase reporter, 24 h; Potency, µM (doses to about 9.22 µM), for the others: at the top dose activation, usual class: activators; hit rate 2.4% among 320,000; AID 485313; further: % of control where 0% means no effect; nearly all actives have a fitted effect of over 60% in size
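Luciferase expression driven by the NPC1 promoter was measured in stably transfected Huh7 cells after a 24 h compound incubation, using a luciferase reagent and a luminescence read.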
Rab9 prom act = activators of Rab9 promoter. AID 485297. Potency, µM (top dose mostly 9.22 µM), inactives show at the highest dose activation, negative = inhibition, usual class: activators. Huh7 Rab9 promoter-luciferase reporter, luminescence, 24 h. hit rate 2.8% among 320,000; further: % of control where 0% means no effect; nearly all actives have a fitted effect of over 60% in size
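Cells were plated at 1500 per well in reduced-serum medium with 10% FBS and left 2 h. Compound in DMSO was then added for 24 h at 37 °C. Reporter signal was read by luminescence after 10 min with luciferase detection reagent.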
* hit, by the source's call; u = inconclusive; x = no result given; [ ] = another dose, or the depositor's remark. The call rests on the fitted dose curve; in most records, active means well fitted curve in the direction sought with a large enough effect; inconclusive means small, poorly fitted or top-dose-only effect, or another doubt; inactive means no such curve, though single readings can be large; an effect the other way counts as inactive or inconclusive. Potency means the concentration at half of the fitted maximal effect.

SMILES	ELG1 genotox	ELG1 DNA repair	SMN2 splice enh	FLuc modulator	NPC1 prom act	Rab9 prom act
CCc1ccc2oc(-c3cccc(N)c3)nc2c1	u	u	6.31µM*	0.239µM*	0.562µM*	1.58µM*
CCN1C(=O)c2cccc3c(S(=O)(=O)Nc4ccccn4)ccc1c23	20.6µM*	u	u	-0.1%	-5.3%	-3.3%
COc1cc(/C=N/NC(=O)CN2CCCCC2)ccc1OCc1ccc(Br)cc1	u	u	10µM*	15.1µM*	8.9%	1.8%
Oc1c(C=Nc2cccnc2)sc2ccccc12	u	u	24.3%	1.9µM*	4.8%	4.7%
CC1(C)Cc2nc3sc(C(=O)NCCCO)c(N)c3cc2CS1	u	u	14.1µM*	15.1µM*	u	3.16µM*
COc1ccc(N(C)C(=O)c2cc3c(s2)-c2ccccc2OC3)c(OC)c1	-4.5%	u	x	1.7%	0.4%	-6.3%
C#CCNCCS(=O)(=O)N(Cc1ccc(Br)cc1)[C@@H](C)C(=O)O	6.7%	7.3%	x	x	x	x
Cn1c(N2CCOCC2)c(/C=N/OC(=O)c2ccc(F)cc2)c2ccccc21	-5.3%	u	-69.9%	9.53µM*	-17.8%	-32.6%
Cc1ccc(Nc2nc(N)nc(CSc3nncn3C)n2)cc1	u	u	17.8µM*	13.5µM*	3.16µM*	2.82µM*
COc1cc(CC(NC(C)=O)C(=O)NC2CCN(c3c4c(nc5ncnn35)CCC4)CC2)cc(OC)c1 (stereo not given)	1.5%	-2.4%	-6.6%	-0.2%	-0.4%	0.3%
CC(=O)c1ccc(Nc2nc(=O)c3cccnc3s2)cc1	x	x	u	-9.8%	x	x
c1ccc(-n2cnc3cc(NCc4ccccn4)ccc32)cc1	u	u	x	15.1µM*	u	u
CC1Sc2ccc(S(=O)(=O)N3CCC(C(=O)N(C)Cc4ccccc4)CC3)cc2NC1=O (stereo not given)	-10.3%	7.3µM*	x	1.0%	-1.0%	-5.0%
O=C(c1ccc(S(=O)(=O)N2CCCC2)cc1)N1CCC(CN2C(=O)c3cccc4cccc(c34)C2=O)CC1	-17.7%	10.3µM*	x	-2.4%	-7.2%	-8.9%
CCOc1ccc(N/C(=N/c2nc(C)cc(C)n2)NC(=O)CC)cc1	-7.1%	18.3µM*	x	0.5%	-0.7%	-6.6%
COc1ccc2nc(N3CCCCC3)c(C#N)cc2c1	u	u	5.4%	3.79µM*	16.8%	3.16µM*
Cc1cccc(NC(=O)CSCC(=O)Nc2cccc(S(=O)(=O)N3CCCCCC3)c2)c1	-7.2%	-17.7%	x	-18.4%	-0.5%	-6.7%
COc1ccc(SCCCn2c(=O)c3c(ncn3C)n(C)c2=O)cc1	-15.7%	-1.2%	x	-1.0%	0.1%	-3.0%
O=C(c1cc(-c2ccc(Cl)cc2)on1)N1CCN(c2ccc(F)cc2)CC1	-1.4%	11.0%	x	-1.6%	-0.2%	-1.0%
CCOC(=O)Cn1c(=O)c(-c2cc(Br)ccc2N)nc2ccccc21	-0.2%	-3.6%	x	4.3%	-6.6%	0.7%
O=C(c1cc(-c2cccc(Cl)c2)on1)N1CCN(c2ccccc2)CC1	5.5%	14.9%	4.3%	u	0.5%	-2.3%
CCOC(=O)c1cnc2ccc(OCC)cc2c1N1CCN(c2ccccc2)CC1	-12.9%	u	-13.4%	1.2%	1.6%	-4.9%
COc1ccc(/C=C2\SC(=S)N(CCC(=O)N3CCOCC3)C2=O)cc1	-0.6%	1.2%	x	u	-0.9%	-15.1%
Cc1ccc(C(=O)NCC(=O)Nc2cc(C)ccn2)cc1	u	u	x	26.9µM*	4.7%	11.1%
CC(C)c1ccc(NC(=O)c2ccc(CN3CC(=O)N4CCCCC4C3=O)cc2)cc1 (stereo not given)	x	x	x	10.7µM*	x	x
SMILES	ELG1 genotox	ELG1 DNA repair	SMN2 splice enh	FLuc modulator	NPC1 prom act	Rab9 prom act
Cc1ccc(NC(=S)c2ccccc2)cc1	u	u	-0.3%[1.84 µM]	4.78µM*	u	2.51µM*
O=C(NNC(=S)Nc1ccc(F)cc1F)c1ccco1	10.8%	u	x	-16.0%	u	u
O=c1[nH]c(=O)n([C@H]2C[C@H](O)[C@@H](CO)O2)cc1F	-3.6%	-1.9%	-64.1%	6.4%	0.8%	-2.2%
C=CCCC(=O)Nc1nc(C)c(-c2csc(Nc3cc(Cl)ccc3OC)n2)s1	-5.6%	u	-18.3%	-11.9%	-10.6%	1.3%
CCOC(=O)Cc1csc(NC(=O)Nc2ccc(Cl)cc2)n1	-6.5%	18.3µM*	x	6.01µM*	-6.2%	-7.0%
C=CCn1c(SCC(=O)Nc2sc(C)c(C)c2C(=O)OCC)nnc1-c1sc(N)nc1C	-9.8%	5.8µM*	x	-2.0%	-2.3%	-4.6%
Cc1ccccc1OCCCn1c(CO)nc2ccccc21	-6.0%	-0.1%	4.1%	15.1µM*	1.2%	5.5%
O=C(c1cc(-c2ccccc2)nc2ccccc12)N1CCN(C2CCS(=O)(=O)C2)CC1 (stereo not given)	0.9%	6.0%	x	26.9µM*	0.0%	2.0%
CCC1CCCCN1Cc1cn2c(-c3ccc(Br)cc3)nnc2s1 (stereo not given)	x	x	x	5.5%	x	x
C/C(=N\NC(=O)COc1ccccc1[N+](=O)[O-])c1cccs1	u	u	25.1µM*	23.9µM*	u	3.16µM*
S=C(c1ccc(-c2ccc(Cl)cc2Cl)o1)N1CCCC1	10.3%	15.1%	x	10.7µM*	u	u
CCOC(=O)C1=CNS(=O)(=O)NC1c1ccc(C(=O)OC)cc1 (stereo not given)	5.2%	15.1%	x	x	x	x
COc1ccc(C(=O)N2CCCC(c3ccccc3)C2)cc1 (stereo not given)	0.7%	3.7%	-8.6%	-2.4%	0.9%	0.6%
CCOC(=O)c1cccc(NC(=O)c2cnc3ccccc3n2)c1	24.0%	12.4%	x	16.9µM*	u	2µM*
O=C(c1cccc(Br)c1)c1cn(-c2ccccc2)nc1C(=O)c1ccccc1	-1.4%	u	-15.9%	-1.2%	-10.8%	0.7%
COc1cccc(-n2nc(C(=O)N3CC(C)CC(C)C3)c3ccccc3c2=O)c1 (stereo not given)	-0.6%	u	13.0%	2.2%	-4.0%	8.0%
COc1ccc(NC(=O)c2cn(-c3ccccc3)nc2-c2ccncc2)cc1	-7.7%	u	-2.8%	u	-4.6%	-2.2%
N#Cc1c(-c2ccccc2)c(C#N)c2nc3ccccc3n2c1N	0.9%	-14.7%	-12.2%	2.8%	-2.6%	-9.1%
CCOC(=O)c1ccc(N=NN(C)C)cc1	u	u	x	19µM*	u	u
CC(=O)NCCc1nc2ccccc2n1CCCCOc1ccc(Cl)cc1	x	x	-44.4%	3.8%	x	x
Cc1nn(-c2ccc(F)cc2)c(Cl)c1C(=O)OC(C)C(=O)N(C)C1CCCCC1 (stereo not given)	-1.0%	u	x	7.1%	-5.3%	-5.5%
